# From PubChem BioAssay
# Values joined by “and” are separate entries in the source; they are usually repeats but may differ in a detail not shown here. Equal values may be shown once. Active and inactive are the calls of the source.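 Rule for the calls, unless noted: active = compounds that lower viability of the colon cancer cells in the luminescence readout, with no numeric limit stated; inactive = the rest.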
# Columns and labels:
# [1] = stimulators of nuclear beta-catenin in C2C12, primary screen, imaging, WNT3A-conditioned medium, mouse C2C12, NPC library (AID 1117326; in the data active = nuclear beta-catenin stimulation mostly above about 4.2%, no sharp cut-off; inactive = mostly below about 10%); conditions: stronger effect = higher value
# [2] = stimulators of insulin release from INS-1E, primary screen, cell-based, 5 mM glucose, NPC library (AID 1117329;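 active = compound raises insulin release from rat beta cells at 5 mM glucose, no numeric limit stated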); conditions: rat INS-1E insulin secretion, at 10 µM, stronger effect = higher value
# [3] = growth inhibition of GSK3B-pretreated HCT116 cells – cell-based, CellTiter-Glo, 0.2 to 20 µM (AID 1117336;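 active = compounds lowering colon cancer cell viability after pretreatment blocking the GSK3B kinase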); conditions: HCT116 viability after GSK3B inhibitor, at 20 µM, stronger effect = higher value
# [4] = inhibition of endothelial tube formation, primary screen, imaging, VEGF stimulated, CD31 staining, tube area, NPC library (AID 1117340;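 active = compound that reduces growth-factor-driven endothelial tube area in a mixed cell culture, no cutoff stated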); conditions: VEGF-stimulated ADSC/ECFC co-culture, at 10 µM, stronger effect = higher value
# [5] = glucagon-like peptide 1 release enhancers, primary assay, NCI-H716 cell line, NPC library (AID 1117341;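 active = compound raises GLP1 secretion from the human gut endocrine cells, with no numeric limit stated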); conditions: NCI-H716 cells, at 10 µM, stronger effect = higher value
# [6] = HCT116 colon cancer cell growth inhibition, primary screen, CellTiter-Glo luminescence, NPC library (AID 1117342;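 active = compounds that lower survival of HCT116 colon cancer cells in the luminescence readout, no numeric limit stated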); conditions: at 20 µM (top of the series)
# [7] = CellTiter-Glo luminescent readout of SW480 viability loss, NPC library primary (AID 1117343); conditions: CellTiter-Glo luminescence; at 20 µM (top of the series)
# [8] = decreased DLD-1 cellular survival, CellTiter-Glo luminescent readout, NPC compound collection, primary HTS (AID 1117346;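 active = compounds that lower survival of DLD-1 colon cancer cells in the luminescence readout, no cutoff given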); conditions: DLD-1 viability, CellTiter-Glo luminescence; at 20 µM (top of the series)
# [9] = survival rescue of mitochondrial mutant cells in low glucose, primary screen, MELAS cybrids, Rieske KO mouse fibroblasts, CellTiter-Glo (AID 1508586;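 active = mean z-score across replicates of 1.96 or higher in either the MELAS or the Rieske mutant cell line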;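 note: z relative to plate mean and SD of compound and empty wells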)
# [10] = biological target: NAD(+) hydrolase SARM1 (Homo sapiens) (UniProt Q6SZW1); test: SARM1 TIR NADase inhibitors, cell lysate, NAD-Glo luminescence (AID 1508614;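 active = compound whose remaining NAD level is above about 45 nM, limit read from the data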;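 note: higher remaining NAD means stronger inhibition of SARM1 NADase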); conditions: SAM-TIR HEK293T lysate NADase, at 1 µM, stronger effect = higher value
# [11] = viability rescue of complex I mutant cybrids, primary screen, cell-based, galactose medium, ATP luminescence (AID 1645843;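 active = z-score of at least 1.8 in each of two replicates, scored against plate mean and spread of sample wells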;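 note: positive z means more ATP and so rescue of galactose-driven cybrid death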); conditions: complex I mutant cybrid cells, 72 h, stronger effect = higher value
# [12] = liver-stage malaria parasite growth inhibition, primary screen, cell-based, HepG2, luciferase luminescence, HepG2 viability (AID 624349; in the data active = parasite load remaining mostly below about 12%, no sharp cut-off; inactive = mostly above about 10%;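 note: 100% = mean of DMSO negative control wells on the same plate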); conditions: P. berghei liver stage in HepG2, luciferase luminescence, concentration not given here; parasite load remaining: stronger effect = lower value; viability: measured here: HepG2 viability without parasites
# [13] = differential killing of epithelial or mesenchymal cells, primary screen, imaging, PC-3E GFP, TEM4-18 mCherry, co-culture (AID 1345086;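 active = compounds killing one labelled cell type while sparing the other, by normalised counts and ratio limits, not self-fluorescent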;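 note: cells exposed to compound for 72 h before imaging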;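 for red/green cell ratio (normalised): normalised mesenchymal count divided by normalised epithelial count so high means epithelial killing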); conditions: imaging cell counts, at 1 µM
# [14] = sensitizers of A549 cells to miR-34 induction, primary screen, imaging, A549 dox-inducible miR-34, nuclei and caspase counts (AID 1347080;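 active = compounds whose cell count with miR-34 switched on is under 0.7 times the count with it off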); conditions: A549 miR-34 inducible, Hoechst nuclei count, 48 h
# [15] = MELAS cybrid survival, CellTiter-Glo 48 h, stronger effect = higher value
# [16] = Rieske KO mouse fibroblast survival, CellTiter-Glo 72 h
# Chain of NAD(+) hydrolase SARM1 (Homo sapiens) (Q6SZW1 whole entry, looked up): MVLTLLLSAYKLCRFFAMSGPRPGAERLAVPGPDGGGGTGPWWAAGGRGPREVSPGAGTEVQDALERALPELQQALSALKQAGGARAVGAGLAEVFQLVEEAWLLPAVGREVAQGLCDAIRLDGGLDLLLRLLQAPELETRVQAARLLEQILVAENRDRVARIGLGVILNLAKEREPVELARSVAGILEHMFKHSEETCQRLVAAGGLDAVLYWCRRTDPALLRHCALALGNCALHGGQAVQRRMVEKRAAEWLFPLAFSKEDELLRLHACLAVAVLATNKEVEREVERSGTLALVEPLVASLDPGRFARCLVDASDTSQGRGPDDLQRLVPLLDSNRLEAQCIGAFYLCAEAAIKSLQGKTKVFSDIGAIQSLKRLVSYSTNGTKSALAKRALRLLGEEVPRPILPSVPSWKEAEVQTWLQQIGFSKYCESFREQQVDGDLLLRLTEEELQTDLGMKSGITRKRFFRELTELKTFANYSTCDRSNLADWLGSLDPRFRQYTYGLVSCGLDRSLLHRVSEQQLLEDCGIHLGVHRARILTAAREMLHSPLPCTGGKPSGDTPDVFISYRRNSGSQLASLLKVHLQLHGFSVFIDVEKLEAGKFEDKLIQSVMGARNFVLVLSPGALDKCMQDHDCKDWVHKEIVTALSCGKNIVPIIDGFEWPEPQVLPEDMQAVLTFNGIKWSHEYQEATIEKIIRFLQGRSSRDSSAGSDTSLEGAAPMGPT
smiles,measurement,setting,value
C#CCN(C)[C@H](C)Cc1ccccc1,nuclear beta-catenin stimulation,[1]; at 10 µM,-2% (inactive)
same,nuclear beta-catenin stimulation,"[1]; stimulation, at 2 µM",0.7%
same,insulin secretion stimulation,[2],1.2% (inactive)
same,viability decrease,[3],1.9% (inactive)
same,tube area decrease,[4],-3.8% (inactive)
same,GLP1 secretion stimulation,[5],1.9% (inactive)
same,inhibition of viability,[6],6.37% (inactive)
same,viability decrease (inhibition),[7],10.9% (inactive)
same,viability decrease (inhibition),[8],8.8% (inactive)
same,z-score,[9]; [15],-1.17 (inactive) and -0.00892 (inactive)
same,z-score,[9]; [16],-0.0749 and -0.112
same,remaining NAD,[10],10 nM (inactive)
same,z-score,[11],1.24 (inactive) and 0.63 (inactive)
CC(C)c1c(CN(C)C(C)Cc2ccccc2)n(C)n(-c2ccccc2)c1=O (stereo not drawn),parasite load remaining,[12],76.8% (inactive)
same,viability,[12],87.3%
same,nuclear beta-catenin stimulation,[1]; at 10 µM,1.5% (inactive)
same,nuclear beta-catenin stimulation,"[1]; stimulation, at 2 µM",5.4%
same,insulin secretion stimulation,[2],0% (inactive)
same,viability decrease,[3],-83% (inactive)
same,tube area decrease,[4],9.4% (inactive)
same,GLP1 secretion stimulation,[5],3.9% (inactive)
same,inhibition of viability,[6],50.3% (active)
same,viability decrease (inhibition),[7],103% (active)
same,viability decrease (inhibition),[8],73.2% (active)
same,red/green cell ratio (normalised),[13]; actives lie on both sides,1.06 (inactive)
same,normalised cell number,[13]; measured here: epithelial PC-3E GFP cell survival,0.93
same,normalised cell number,[13]; measured here: mesenchymal TEM4-18 mCherry cell survival,0.98
same,fold change,[14]; stronger effect = lower value,0.889 (inactive)
same,fold change,[14]; measured here: relative caspase fold change +Dox/-Dox,1.06
same,cell count,"[14]; measured here: total cells with miR-34 induction, stronger effect = lower value",8350
same,cell count,[14]; measured here: total cells without miR-34 induction,9380
same,z-score,[9]; [15],-1.05 (inactive)
same,z-score,[9]; [16],0.158
same,remaining NAD,[10],10 nM (inactive)
C#C[C@]1(O)C=C[C@H]2[C@@H]3CCC4=CC(=O)CC[C@@H]4[C@H]3CC[C@@]21CC,nuclear beta-catenin stimulation,[1]; at 10 µM,0.9% (inactive)
same,nuclear beta-catenin stimulation,"[1]; stimulation, at 2 µM",-1%
same,insulin secretion stimulation,[2],-0.7% (inactive)
same,viability decrease,[3],7.4% (inactive)
same,tube area decrease,[4],-2.3% (inactive)
same,GLP1 secretion stimulation,[5],3.4% (inactive)
same,inhibition of viability,[6],32.2% (inactive)
same,viability decrease (inhibition),[7],-18.5% (inactive)
same,viability decrease (inhibition),[8],-11.8% (inactive)
